This is an account of results in PubChem BioAssay.

Activity calls are given as the source filed them. Unless noted, no rule for the calls is given here.

For experiment [1], the system named is Wnt5a (protein binding on small-molecule microarray). In words: small molecules binding Wnt5a protein – biophysical, small-molecule microarray, 635/667 nm fluorescence, primary screen (AID 1142).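 Also: fluorescence read at 667 nm with signal to noise per printed feature.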 Particulars: 635 nm fluorescence, higher = more signal.
Experiment [2] can be described thus: ATP-based viability of Huh7 replicon cells – cell-based, CellTiter-Glo luminescence, basal, 48 h, cytotoxicity control for HCV replication inhibitor project, primary screen (AID 1143).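 Also: Huh7 hepatoma cells carrying a hepatitis C replication reporter with no stimulus; test concentration not given here.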 Particulars: higher = more signal, called active from +8 up or from −8 down.
A short description of experiment [3]: Pseudomonas biofilm growth suppression – PAO1 strain, BacTiter-Glo luminescence, LB-PBS, primary screen (AID 1144). Particulars: P. aeruginosa PAO1 biofilm, 12 h, higher = more signal.
A short description of experiment [4]: basal CRE-LacZ reporter activity in PC12 – cell-based, unstimulated, primary screen (AID 1145). Particulars: no forskolin, luminescence, 4.5 h, higher = more signal, called active from +8 up or from −8 down.
A short description of experiment [5]: forskolin-driven CRE-LacZ activity in PC12 – cell-based, CRE-LacZ reporter, forskolin-stimulated, primary screen (AID 1146).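 Also: PC12 cells with 6xCRE LacZ reporter stimulated by forskolin 10 µM; beta-galactosidase reporter signal reflecting CREB driven transcription.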 Particulars: luminescence, 4.5 h, higher = more signal, called active from +8 up or from −8 down.
Experiment [6] has as its target Streptavidin (Streptomyces avidinii) (UniProt P22629). In words: compounds binding control protein streptavidin – biophysical, small-molecule microarray, 635/667 nm fluorescence, artefact control for SMM compound annotation, primary screen (AID 1147).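 Also: signal reflects streptavidin binding to arrayed compounds as a control protein.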 Particulars: higher = more signal.
Experiment [7] is described as follows: probe aInhba binding on compound microarray – biochemical, small-molecule microarray, 635/667 nm fluorescence, primary screen (AID 1148).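 Also: score merges 667nm spot fluorescence with signal-to-noise for antibody binding to printed compounds.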 Particulars: higher = more signal.
In experiment [8] the target is Torsin-1A (Homo sapiens) (UniProt O14656). In words: TOR1A wild-type binding on microarray – cell lysate, small-molecule microarray, lysate, 635/667 nm, primary screen (AID 1149). Particulars: COS7 hTOR1A-WT lysate, 635 nm fluorescence, higher = more signal.
Sequence of Torsin-1A (Homo sapiens) (O14656 whole entry, looked up): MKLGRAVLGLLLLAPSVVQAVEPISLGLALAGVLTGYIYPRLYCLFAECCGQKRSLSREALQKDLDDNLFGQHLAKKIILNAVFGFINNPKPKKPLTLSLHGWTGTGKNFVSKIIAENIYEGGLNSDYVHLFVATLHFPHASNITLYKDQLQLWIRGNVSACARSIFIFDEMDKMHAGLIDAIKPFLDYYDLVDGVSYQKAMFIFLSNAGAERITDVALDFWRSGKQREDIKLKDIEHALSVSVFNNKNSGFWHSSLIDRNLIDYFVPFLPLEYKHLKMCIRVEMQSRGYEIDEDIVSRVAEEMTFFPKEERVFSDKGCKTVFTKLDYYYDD
Experiment [9] has the same target. In words: torsin A mutant lysate binding on microarrays – cell lysate, small-molecule microarray, COS7 lysate, 635/667 nm fluorescence, primary screen (AID 1150).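 Also: score pools 667 nm emission and signal to noise measuring lysate protein binding.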 Particulars: COS7 hTOR1A mutant lysate, 635 nm fluorescence, higher = more signal.
The subject of experiment [10] is Sonic hedgehog protein (Shh). In words: Sonic hedgehog microarray binding compounds – biochemical, small-molecule microarray, 635/667 nm fluorescence, primary screen (AID 1151).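 Also: Shh protein binding to compounds spotted on small-molecule microarray slides; score combines spot fluorescence intensity with signal-to-noise across triplicate slides.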 Particulars: 635 nm fluorescence, higher = more signal.
Experiment [11] can be described thus: optical density shifts of acrAB sulA E. coli – strain DRC41, OD650, 48 h, E. coli filamentation inducer project, primary screen (AID 1152).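 Also: E. coli MC1000 strain DRC41 lacking acrAB efflux pump and sulA.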 Particulars: higher = more signal, called active from +8 up or from −8 down.
A short description of experiment [12]: probe aLefty1 binding on compound microarray – biochemical, small-molecule microarray, 635/667 nm fluorescence, primary screen (AID 1153).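 Also: score merges spot fluorescence with signal-to-noise ratio from the scanned slide images.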 Particulars: higher = more signal.
A short description of experiment [13]: plasmodial surface anion channel blockers, osmotic lysis – cell-based, P. falciparum Indochina, OD700, 1 h, primary screen (AID 1154). Particulars: P. falciparum Indochina infected RBC osmotic lysis, higher = more signal, called active from +8 up or from −8 down.
A short description of experiment [14]: plasmodial surface anion channel blockers, osmotic lysis – cell-based, P. falciparum Indochina, OD700, 2 h, primary screen (AID 1155).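 Also: lysis reports solute entry through the parasite surface anion channel PSAC.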 Particulars: P. falciparum Indochina infected erythrocytes, higher = more signal, called active from +8 up or from −8 down.
A short description of experiment [15]: changes in parasitized red cell lysis, either direction – P. falciparum Indochina, OD700, 3 h, PSAC antagonist project, primary screen (AID 1156). Particulars: P. falciparum-infected erythrocytes, osmotic lysis, higher = more signal, called active from +8 up or from −8 down.
Experiment [16] can be described thus: plasmodial surface anion channel blockers, osmotic lysis – cell-based, P. falciparum Indochina, OD700, 18 h, primary screen (AID 1157). Particulars: P. falciparum Indochina infected erythrocytes, osmotic lysis OD700, 18 h; higher = more signal, called active from +8 up or from −8 down.
A short description of experiment [17]: S6 kinase pathway phospho-S6 level changes – cell-based, A549, cytoblot, luminescence, serum-stimulated, primary screen (AID 1158).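 Also: serum-stimulated A549 lung adenocarcinoma cells; signal is phosphorylated S6 detected by cytoblot immunostaining with HRP secondary.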 Particulars: 5 h, higher = more signal.
Experiment [18] concerns the target NADPH oxidase 2 (Homo sapiens) (UniProt P04839). In words: compounds shifting NOX2 Amplex Red fluorescence – cell-based, HEK293-NOX2, PMA-stimulated, NOX inhibitor project, primary screen (AID 1159). Also: test concentration not given here. Particulars: 45 min, higher = more signal, called active from +8 up or from −8 down.
Experiment [19] concerns the target NADPH oxidase 4 (Homo sapiens) (UniProt Q9NPH5). In words: compounds shifting NOX4 Amplex Red fluorescence – cell-based, HEK293-NOX4, tetracycline-induced, NOX inhibitor project, primary screen (AID 1160). Particulars: HEK293-NOX4, Amplex Red H2O2 fluorescence, 45 min; higher = more signal, called active from +8 up or from −8 down.
The target of experiment [20] is NADPH oxidase 5 (Homo sapiens) (UniProt Q96PH1). In words: compounds shifting NOX5 Amplex Red fluorescence – cell-based, HEK293-NOX5, NOX inhibitor project, primary screen (AID 1161). Particulars: HEK293-NOX5, ionomycin, 45 min, higher = more signal.
Sequence of NADPH oxidase 5 (Homo sapiens) (Q96PH1 whole entry, looked up): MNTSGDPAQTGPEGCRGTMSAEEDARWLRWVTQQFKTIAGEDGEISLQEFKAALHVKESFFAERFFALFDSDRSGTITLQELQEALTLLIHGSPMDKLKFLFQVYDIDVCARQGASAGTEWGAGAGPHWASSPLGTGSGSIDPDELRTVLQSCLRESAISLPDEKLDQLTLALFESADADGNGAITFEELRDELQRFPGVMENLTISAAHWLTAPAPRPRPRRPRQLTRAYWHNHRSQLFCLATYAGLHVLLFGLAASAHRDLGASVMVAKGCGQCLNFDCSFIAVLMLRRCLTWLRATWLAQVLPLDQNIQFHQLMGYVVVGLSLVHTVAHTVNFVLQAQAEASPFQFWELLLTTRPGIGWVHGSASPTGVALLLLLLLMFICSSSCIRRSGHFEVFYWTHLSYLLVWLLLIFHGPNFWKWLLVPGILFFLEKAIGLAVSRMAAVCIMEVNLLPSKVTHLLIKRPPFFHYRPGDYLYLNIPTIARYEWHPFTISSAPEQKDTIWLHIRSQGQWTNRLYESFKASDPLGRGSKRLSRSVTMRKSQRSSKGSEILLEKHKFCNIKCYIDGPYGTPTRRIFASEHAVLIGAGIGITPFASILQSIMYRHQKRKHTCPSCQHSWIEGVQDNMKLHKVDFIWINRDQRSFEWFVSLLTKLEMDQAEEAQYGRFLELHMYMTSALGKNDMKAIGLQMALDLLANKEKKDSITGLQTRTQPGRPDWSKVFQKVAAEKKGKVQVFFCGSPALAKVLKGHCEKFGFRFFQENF

Sequence of Streptavidin (Streptomyces avidinii) (P22629 whole entry, looked up): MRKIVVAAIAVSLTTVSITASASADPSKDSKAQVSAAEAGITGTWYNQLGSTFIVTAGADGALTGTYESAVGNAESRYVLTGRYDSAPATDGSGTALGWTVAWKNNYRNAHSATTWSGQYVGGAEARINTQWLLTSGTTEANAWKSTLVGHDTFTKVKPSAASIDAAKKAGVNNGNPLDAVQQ
Sequence of NADPH oxidase 4 (Homo sapiens) (Q9NPH5 whole entry, looked up): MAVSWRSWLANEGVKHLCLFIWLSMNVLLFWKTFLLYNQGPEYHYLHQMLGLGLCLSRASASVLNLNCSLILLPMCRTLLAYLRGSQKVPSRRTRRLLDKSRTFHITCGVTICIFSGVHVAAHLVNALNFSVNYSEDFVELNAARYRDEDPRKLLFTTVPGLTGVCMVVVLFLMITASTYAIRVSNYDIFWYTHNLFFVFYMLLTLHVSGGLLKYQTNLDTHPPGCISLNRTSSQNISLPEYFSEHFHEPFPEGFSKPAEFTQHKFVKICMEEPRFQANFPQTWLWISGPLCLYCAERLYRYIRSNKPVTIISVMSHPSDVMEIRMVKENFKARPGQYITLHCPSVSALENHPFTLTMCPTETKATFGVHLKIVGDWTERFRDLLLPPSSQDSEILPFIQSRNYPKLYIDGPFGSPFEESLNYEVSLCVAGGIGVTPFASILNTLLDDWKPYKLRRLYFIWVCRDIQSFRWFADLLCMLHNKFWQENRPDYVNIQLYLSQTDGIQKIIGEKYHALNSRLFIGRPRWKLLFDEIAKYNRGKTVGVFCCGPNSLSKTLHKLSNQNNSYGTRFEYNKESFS
Sequence of NADPH oxidase 2 (Homo sapiens) (P04839 whole entry, looked up): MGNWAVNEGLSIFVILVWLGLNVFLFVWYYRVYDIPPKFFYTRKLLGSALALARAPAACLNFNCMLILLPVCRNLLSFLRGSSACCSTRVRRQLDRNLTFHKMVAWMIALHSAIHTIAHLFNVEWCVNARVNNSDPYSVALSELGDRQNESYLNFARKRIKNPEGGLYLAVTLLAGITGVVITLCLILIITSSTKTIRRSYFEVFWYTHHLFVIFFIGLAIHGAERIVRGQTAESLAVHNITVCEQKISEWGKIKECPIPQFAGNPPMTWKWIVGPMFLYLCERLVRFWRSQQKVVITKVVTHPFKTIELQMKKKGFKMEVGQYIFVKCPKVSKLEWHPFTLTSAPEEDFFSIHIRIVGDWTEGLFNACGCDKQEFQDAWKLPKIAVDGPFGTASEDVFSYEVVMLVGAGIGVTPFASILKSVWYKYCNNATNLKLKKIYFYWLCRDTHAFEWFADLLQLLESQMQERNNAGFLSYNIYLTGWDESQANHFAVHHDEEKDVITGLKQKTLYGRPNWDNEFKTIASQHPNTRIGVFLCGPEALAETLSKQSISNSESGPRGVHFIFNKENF

Turning to `COC(=O)[C@@]1(Cc2ccc(F)cc2)[C@H]2c3cc(C(=O)N(C)C)n(Cc4cc(F)c(F)c(F)c4)c3C[C@H]2CN1C(=O)c1ccccc1`, the composite z-score in experiment [1] is 0.283; in [6], 1.25; in experiment [7], 1.08; with Torsin-1A (Homo sapiens) [8], -0.272; with Torsin-1A (Homo sapiens) [9], 0.193; in experiment [10] it was -0.176. Besides, the composite z-score in [12] was 0.5. Moreover, the z-score in experiment [2] was -3 (inactive); in experiment [3], 0.459 (inactive); in experiment [4], 1.53 (inactive); in experiment [5], 0.578 (inactive); in experiment [11], -1.42 (inactive); in experiment [13], 4.21 (inactive). In addition, the z-score in experiment [14] was 0.548 (inactive); in experiment [15] it was 0.365 (inactive); in experiment [16], 1.16 (inactive); in experiment [17], -0.359; in experiment [18], 0.525 (inactive); in experiment [19], 2.18 (inactive). In addition, the z-score in [20] stood at 1.26.

Turning to `Cc1nc2cc(Br)ccc2c(=O)o1`, the composite z-score in [1] is 0.119; in experiment [6], 0.498; in [7], 0.0319; with Torsin-1A (Homo sapiens) [8] it was 0.842; with Torsin-1A (Homo sapiens) [9], 0.642; in experiment [10] it was 0.113. In experiment [12], this compound came in with a composite z-score of 0.442. Moreover, the z-score in experiment [2] was -1.66 (inactive); in experiment [3], -1.06 (inactive); in experiment [4] it was -0.464 (inactive); in experiment [5], -1.27 (inactive); in [11], 0.776 (inactive); in [13] it was 0.252 (inactive). Also, the z-score is 0.0276 (inactive) in experiment [14]; 0.193 (inactive) in experiment [15]; -0.509 (inactive) in experiment [16]; 0.472 in experiment [17]; 0.288 (inactive) in [18]; -0.0246 (inactive) in experiment [19]. Also, the z-score in experiment [20] came out at 0.256.

As for `CC1CC/C=C\[C@H]2OC34C=CCN(Cc5ccccc5)C(=O)[C@H]3N(CCCO)C(=O)[C@@H]4C2C(=O)O1` (stereo not given in full), the composite z-score is -0.403 in experiment [1]; -0.942 in experiment [6]; -0.206 in experiment [7]; -0.681 in the experiment with Torsin-1A (Homo sapiens) [8]; -1.56 with Torsin-1A (Homo sapiens) [9]; -0.233 in experiment [10]. This compound had a composite z-score in experiment [12] of -0.147. Also, the z-score in experiment [2] is -0.667 (inactive); in experiment [3], 0.446 (inactive); in experiment [4], -0.0778 (inactive); in [5], 0.776 (inactive); in experiment [11] it was 0.144 (inactive); in experiment [13] it was 0.329 (inactive). Besides, the z-score is -0.093 (inactive) in experiment [14]; -0.316 (inactive) in experiment [15]; -0.254 (inactive) in experiment [16]; -0.102 in experiment [17]; 1.66 (inactive) in [18]; 0.366 (inactive) in [19]. Besides, in experiment [20], the z-score turned out to be 3.18.

As to `COCCOC(=O)N1C(=O)[C@@]2(c3cc(C#CCC(C(=O)OC)C(=O)OC)ccc31)[C@H](C(=O)N1CCN(c3ncccn3)CC1)[C@H]1C(=O)O[C@H](c3ccccc3)[C@H](c3ccccc3)N1[C@@H]2c1ccccc1OCCO`, the composite z-score in [1] worked out at 0.833; in [6], 0.39; in experiment [7], 0.326; in the experiment with Torsin-1A (Homo sapiens) [8], 0.135; in the experiment with Torsin-1A (Homo sapiens) [9], 0.579; in experiment [10], 2.19. In [12], this compound had a composite z-score of 0.312. For the same compound, the z-score in experiment [2] is -3.78 (inactive); in [3] it was 1.13 (inactive); in experiment [4] it was -0.337 (inactive); in experiment [5], -0.374 (inactive); in experiment [11], -0.646 (inactive); in experiment [13], 3.14 (inactive). For the same compound, the z-score in experiment [14] was 1.55 (inactive); in experiment [15], 0.391 (inactive); in experiment [16], 0.533 (inactive); in experiment [17], 0.0555; in [18], 1.45 (inactive); in experiment [19] it was 0.851 (inactive). Moreover, the z-score in experiment [20] was 1.3.

As for `COC(=O)[C@@]1(Cc2ccc(OC)cc2)[C@H]2c3cc(C(=O)N4CCCC4)n(Cc4ccc(C)c(F)c4F)c3C[C@H]2CN1C(=O)c1ccccc1`, the composite z-score was 0.634 in [1]; 1.81 in experiment [6]; 0.289 in experiment [7]; -0.429 in the experiment with Torsin-1A (Homo sapiens) [8]; 0.839 in the experiment with Torsin-1A (Homo sapiens) [9]; -0.746 in experiment [10]. The same compound registered a composite z-score in experiment [12] of 0.378. Moreover, the z-score in experiment [2] is -2.92 (inactive); in experiment [3], 0.605 (inactive); in experiment [4] it was -1.15 (inactive); in experiment [5], -0.572 (inactive); in experiment [11], -0.548 (inactive); in [13] it was 3.76 (inactive). Besides, the z-score is 0.233 (inactive) in experiment [14]; 0.894 (inactive) in experiment [15]; 1.08 (inactive) in experiment [16]; 0.105 in experiment [17]; 0.705 (inactive) in experiment [18]; 1.23 (inactive) in [19]. Also, in experiment [20], the z-score is -3.41.
